From PubChem BioAssay
Only some compounds are listed: those with a hit (about 0.93% of all), similar ones and a draw of the others.
MEP2 TOR yeast: modulators of TOR pathway MEP2-GFP in S. cerevisiae; 330,000 tested, 0.51% active; S. cerevisiae MEP2-GFP strain, flow cytometry GFP, 3 h; 100% = DMSO control level; GFP response vs DMSO, % at 10 µM;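 active means GFP response versus DMSO above a set limit, roughly screen mean plus 3 SD, cut at about 180% in these data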;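 further: median GFP fluorescence of the barcode-gated MEP2-GFP cells per well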
RPL19A-GFP yeast: modulators of TOR pathway RPL19A-GFP in S. cerevisiae; AID 2025; 330,000 tested, 0.3% active; S. cerevisiae RPL19A-GFP strain, flow cytometry, 3 h; stronger effect = lower value; percent response vs DMSO, % at 10 µM;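 active means percent response vs DMSO below 50%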;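 further: median channel GFP fluorescence of the barcoded RPL19A-GFP strain; ratio of sample median GFP to plate DMSO average so 100% = DMSO; lower means less RPL19A-GFP as with rapamycin TOR inhibition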
AGP1 TOR yeast: modulators of TOR pathway AGP1-GFP in S. cerevisiae. S. cerevisiae AGP1-GFP multiplex flow cytometry, 3 h; GFP as percent of DMSO wells. GFP response vs DMSO, % at 10 µM. 320,000 tested, 0.02% active;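 active means GFP response relative to DMSO above a set limit, near screen average plus 3 SD, cut at about 150% in these data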;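 further: median GFP channel fluorescence of the gated AGP1 strain per well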
CIT2-GFP yeast: yeast TOR pathway CIT2-GFP modulation | 320,000 tested, 0.065% active | S. cerevisiae CIT2-GFP strain, flow cytometry, 3 h; 100 means same as DMSO wells | AID 2029 | GFP response vs DMSO, % at 10 µM;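 active means GFP response relative to DMSO above a set limit, near the screen mean plus 3 SD, cut at about 150% in these data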;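 further: ratio of well median GFP fluorescence to mean of DMSO wells on the plate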
LAP4-GFP MLPCN: yeast TOR pathway LAP4-GFP modulation; S. cerevisiae LAP4-GFP multiplex, flow cytometry GFP, 3 h; median GFP as percent of DMSO wells; GFP response vs DMSO, % at 10 µM; 320,000 tested, 0.34% active;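 active means GFP response vs DMSO above a set limit, about the screen mean plus 3 SD, cut at about 150% in these data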
LAP4 cherry2: yeast LAP4-GFP modulation, second cherry pick. GFP response vs DMSO, % at 10 µM. shares compounds with LAP4-GFP MLPCN. 590 tested, 20% active. AID 2621. S. cerevisiae LAP4-GFP strain, flow cytometry GFP, 3 h;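 active means GFP signal as percent of the solvent control above about 150%, meaning raised reporter expression, limit read from the data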;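 further: ratio of well median GFP fluorescence to plate DMSO mean so 100% = DMSO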
MEP2 cherry2: reconfirmed MEP2-GFP TOR pathway modulator in yeast | shares compounds with LAP4-GFP MLPCN | S. cerevisiae MEP2-GFP strain, flow cytometry GFP, 3 h | GFP response vs DMSO, % at 10 µM | 590 tested, 10% active | AID 2622;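 active means GFP signal above 150% of the solvent control wells, that is a rise of more than half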;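 further: median channel GFP fluorescence of all gated yeast cells per well; ratio of median GFP to plate DMSO average so 100% = DMSO level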
RPL19A-GFP pick2: second confirmation of modulators of TOR reporter RPL19A-GFP in yeast | shares compounds with LAP4-GFP MLPCN | S. cerevisiae RPL19A-GFP strain, flow cytometry GFP, 3 h; stronger effect = lower value; 100% means same as DMSO wells | GFP response vs DMSO, % at 10 µM | 590 tested, 3% active;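 active means under 65% GFP response relative to DMSO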;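 further: median GFP channel fluorescence per well over the all cells gate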
CIT2 GFP CP2: second confirmation of modulators of TOR reporter CIT2-GFP in yeast; S. cerevisiae CIT2-GFP strain, flow cytometry GFP, 3 h; DMSO control wells read 100%; AID 2624; GFP response vs DMSO, % at 10 µM; shares compounds with LAP4-GFP MLPCN; 590 tested, 8% active;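 active means GFP response vs DMSO above about 150%, limit read from the data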;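 further: median green fluorescence per well over all gated yeast cells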
AGP1-GFP pick2: second confirmation of modulators of TOR reporter AGP1-GFP in yeast; percent response vs DMSO, % at 10 µM; S. cerevisiae AGP1-GFP strain, flow cytometry GFP, 3 h; shares compounds with LAP4-GFP MLPCN; 590 tested, under 10 active; AID 2643;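 active means over 150 percent of DMSO response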;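 further: median GFP channel fluorescence over all cells without mother daughter split; sample median GFP divided by mean DMSO control so 100% equals DMSO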
Yeast autofluor: yeast s288c autofluorescence artifact, counter-screen; shares compounds with LAP4-GFP MLPCN; S. cerevisiae s288c, 520 nm autofluorescence, flow cytometry, 3 h; stronger effect = higher value; zero means same as solvent-only cells; fluorescence change (kMESF span) at 33 µM; 610 tested, under 10 active; AID 2757;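 active means fluorescence span over the dose series, or activity score, above about 33, limit read from the data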
s288c autofl DR: TOR screen hit shows autofluorescence in yeast s288c; shares compounds with LAP4-GFP MLPCN; S. cerevisiae s288c parental, compound autofluorescence, flow cytometry, 3 h; fluorescence change (span) at 33 µM; 110 tested, under 10 active; AID 488829;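 active means fluorescence change span, or the activity score built from it, above 25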
TORC1 bypass gr: compounds blocking wildtype yeast growth but not TORC1 bypass cells. shares compounds with LAP4-GFP MLPCN. S. cerevisiae BY4741 spot growth rating, 48-72 h; stronger effect = lower value. growth rating (0-3) at 30 µM. 120 tested, under 10 active. AID 504456;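 active means growth rating at most 1 for wild type yeast while the TORC1 bypass strain still grows fully, rated 3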
An asterisk follows results filed as active; · = not tested or not shown.

SMILES | MEP2 TOR yeast | RPL19A-GFP yeast | AGP1 TOR yeast | CIT2-GFP yeast | LAP4-GFP MLPCN | Yeast autofluor | others
CCN(CC(=O)Nc1ccccc1C(F)(F)F)CC(=O)NC1CC1 | 88 | 100 | 97 | 97 | 92 | ·
CC(C)(C)c1ccc(NC(=O)COC(=O)c2ccc([N+](=O)[O-])s2)cc1 | 168 | 70 | 46 | 95 | 211* | 4.5 | LAP4 cherry2=226*;MEP2 cherry2=223*;RPL19A-GFP pick2=86;CIT2 GFP CP2=131;AGP1-GFP pick2=80;s288c autofl DR=1.4;TORC1 bypass gr=0
Cc1cccc2c1NC(=O)/C2=C\C(=O)c1cccs1 | 90 | 88 | 82 | 77 | 185* | -0.11
CC1CN(S(=O)(=O)c2ccc(C(=O)N(C)C3CCCCC3)cc2)CC(C)O1 (stereo not drawn) | 101 | 99 | 98 | 98 | 95 | ·
O=C(Cc1ccc([N+](=O)[O-])cc1)Nc1ccc2c(c1)OCO2 | 106 | 101 | 112 | 95 | 113 | ·
CC(Oc1ccc(Cl)cc1)C(=O)NNC(=S)NC(=O)c1ccco1 (stereo not drawn) | 101 | 88 | 102 | 112 | 242* | 0.91 | s288c autofl DR=0.52;TORC1 bypass gr=3
Cc1ccc(N/N=C(\C#N)C(N)=S)c(C)c1 | 142 | 84 | 101 | 90 | 161* | 4.1 | LAP4 cherry2=166*;MEP2 cherry2=218*;RPL19A-GFP pick2=86;CIT2 GFP CP2=136;AGP1-GFP pick2=128
COc1ccc(N2CC(C(=O)Nc3nnc(SCC(=O)N4CCOCC4)s3)CC2=O)cc1 (stereo not drawn) | 131 | 89 | 118 | 110 | 157* | · | LAP4 cherry2=105;MEP2 cherry2=112;RPL19A-GFP pick2=101;CIT2 GFP CP2=104;AGP1-GFP pick2=103
Cc1ccc(S(=O)(=O)ON2C(=O)c3ccccc3C2=O)c(C)c1 | 99 | 61 | 57 | 70 | 122 | 1.3 | LAP4 cherry2=132;MEP2 cherry2=168*;RPL19A-GFP pick2=71;CIT2 GFP CP2=122;AGP1-GFP pick2=87
CCOc1ccc(Nc2nc(NC)nc(N)c2[N+](=O)[O-])cc1 | · | · | · | · | · | · | s288c autofl DR=0.05;TORC1 bypass gr=3
O=C(/C=C/c1ccccc1[N+](=O)[O-])c1ccccc1Br | 104 | 97 | 92 | 83 | 156* | 8.8
CCN1CCN(C(C)CCc2ccccc2)CC1 (stereo not drawn) | 106 | 110 | 102 | 110 | 93 | ·
CN(C)/C=C/C(=O)c1ccc(-c2ccc(Cl)cc2Cl)o1 | 160 | 58 | 21 | 85 | 83 | 0.8 | LAP4 cherry2=159*;MEP2 cherry2=148;RPL19A-GFP pick2=113;CIT2 GFP CP2=154*;AGP1-GFP pick2=87
CCOC(=O)c1c(CSCc2ccccc2)oc2ccc(O)c(CN(C)C)c12 | 156 | 55 | 88 | 90 | 95 | · | LAP4 cherry2=98;MEP2 cherry2=100;RPL19A-GFP pick2=100;CIT2 GFP CP2=113;AGP1-GFP pick2=98
COC(=O)C(C)Oc1ccc(-c2nccc(-c3ccccn3)n2)cc1 (stereo not drawn) | 98 | 104 | 91 | 108 | 84 | ·
Cc1ccccc1[C@]1(C)ON(c2ccccc2C(F)(F)F)C1=O | 81 | 95 | 81 | 81 | 122 | 0.4 | LAP4 cherry2=117;MEP2 cherry2=102;RPL19A-GFP pick2=104;CIT2 GFP CP2=114;AGP1-GFP pick2=102
CCOc1ccc(CCNC(=O)c2cccs2)cc1OCC | 111 | 99 | 102 | 103 | 105 | ·
CC(=O)N1c2ccc(S(=O)(=O)N3CCC(C(=O)N4CCN(c5cccc(C(F)(F)F)c5)CC4)CC3)cc2CC1C (stereo not drawn) | 102 | 99 | 100 | 103 | 95 | ·
S=C(NCCCN1CCOCC1)NCCCN1CCOCC1 | 94 | 96 | 100 | 90 | 108 | ·
C[C@H](NC(=O)c1[nH]cnc1C(=O)Nc1ccc(Cl)cc1)C(=O)OC(C)(C)C | 90 | 97 | 86 | 89 | 158* | · | LAP4 cherry2=109;MEP2 cherry2=108;RPL19A-GFP pick2=93;CIT2 GFP CP2=96;AGP1-GFP pick2=95
Cc1ccc(Cn2c(=N)c(C#N)cc3c(=O)n4cccc(C)c4nc32)cc1 | 104 | 94 | 100 | 92 | 95 | ·
Cc1c(OCC(F)(F)F)ccnc1CS(=O)c1nc2ccccc2[nH]1 (stereo not drawn) | 94 | 101 | 85 | 79 | 158* | · | LAP4 cherry2=122;MEP2 cherry2=106;RPL19A-GFP pick2=99;CIT2 GFP CP2=105;AGP1-GFP pick2=101
Cc1csc(Nc2cccc3ccccc23)n1 | 96 | 100 | 91 | 97 | 98 | ·
Cc1nn(-c2ccccc2[N+](=O)[O-])c(=O)c2ccccc12 | 107 | 60 | 22 | 76 | 109 | · | LAP4 cherry2=97;MEP2 cherry2=93;RPL19A-GFP pick2=99;CIT2 GFP CP2=105;AGP1-GFP pick2=99
CC(Oc1cc2oc(=O)c3c(c2cc1Cl)CCC3)C(=O)NCCN1CCOCC1 (stereo not drawn) | 142 | 58 | 24 | 108 | 90 | -0.1 | LAP4 cherry2=99;MEP2 cherry2=106;RPL19A-GFP pick2=101;CIT2 GFP CP2=105;AGP1-GFP pick2=103
SMILES | MEP2 TOR yeast | RPL19A-GFP yeast | AGP1 TOR yeast | CIT2-GFP yeast | LAP4-GFP MLPCN | Yeast autofluor | others
CC(C)c1cc(-c2cc(C(=O)Nc3ccccc3)on2)nc(NCC2CC2)n1 | 107 | 92 | 91 | 80 | 104 | · | LAP4 cherry2=99;MEP2 cherry2=106;RPL19A-GFP pick2=100;CIT2 GFP CP2=93;AGP1-GFP pick2=99
CCc1ccc(-c2nc(CS(=O)CC(=O)NCCCN3CCOCC3)c(C)o2)cc1 (stereo not drawn) | 101 | 99 | 98 | 96 | 121 | ·
CCCn1c(=N)c(C#N)cc2c(=O)n3cccc(C)c3nc21 | 107 | 97 | 102 | 95 | 102 | ·
CC1=NN(c2nc3ccccc3[nH]2)C(=O)C1Cc1ccccc1 (stereo not drawn) | 97 | 58 | 57 | 69 | 87 | · | LAP4 cherry2=123;MEP2 cherry2=141;RPL19A-GFP pick2=76;CIT2 GFP CP2=85;AGP1-GFP pick2=75
CC(=O)c1ccc(NC(=O)CN(C)CC(=O)Nc2cccc(F)c2)cc1 | 94 | 93 | 91 | 84 | 91 | ·
O=C(O)CC1c2ccccc2CCN1S(=O)(=O)c1ccccc1 (stereo not drawn) | 106 | 107 | 118 | 105 | 117 | ·
CC(/C=C/C(=O)c1ccc(C)cc1)=C\c1ccccc1 | 91 | 94 | 100 | 98 | 92 | ·
